HCMV inh: human cytomegalovirus inhibition; HFF cells, HCMV-luciferase reporter, 72 h; stronger effect = lower value; activity change, negative = inhibition, % at 57.5 µM; 4.5% of 410,000 active; AID 1259415; in the data active = activity change below about -60%; inconclusive = no clear call, values can overlap the other calls; inactive = above about -39%; also: % is scaled to controls: 0 for no effect and ±100 for the full control effect
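Luciferase read-out from HCMV-luciferase-infected HFFs (MOI 1 PFU/cell) 72 h post infection at 37C; compounds added after 16 h cell attachment; activity normalized between buffer-only basal and Salinomycin (10uM) inhibitor controls.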
Pf growth 48h: P. falciparum growth inhibition at 48 hours (one generation). P. falciparum luciferase growth in erythrocytes, 48 h. 5.9% of 310,000 active. Potency, µM (doses to about 28.7 µM), for inactives: at the top dose activity change, negative = inhibition, usual class: inhibitors; also: potency is read from the fitted curve at half-maximal effect; % is scaled to controls: 0 for no effect and ±100 for the full control effect
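First compound was added to culture medium, then infected red cells at 0.1% parasitemia and 2% hematocrit (final). After incubation at 37 C under 5% CO2, luciferase detection reagent was dispensed and light output recorded.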
CHX counter: affects cycloheximide protein synthesis inhibition readout, counter-screen; cell reporter, cycloheximide protein synthesis inhibition counterscreen; max response, %; 12% of 300,000 active; AID 2314; in the data active = max response mostly above about 13%, no sharp cut-off; inactive = mostly below about 14%; also: read at 38.3 µM for the half of the compounds with a filed dose; 0% is about no effect
Pf growth 96h: P. falciparum growth inhibition at 96 hour, primary screen for plastid delayed-death inhibitors | P. falciparum luciferase reporter growth, 96 h | Potency, µM (series often up to 28.7 µM), inactives show top-dose activity change, negative = inhibition, most hits filed as inhibitors | 6.9% of 320,000 active | AID 504834; also: potency is read from the fitted curve at half-maximal effect; % is scaled to controls: 0 for no effect and ±100 for the full control effect
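Luminescence readout: decreased luciferase signal marks inhibited growth of reporter-expressing P. falciparum in infected red cells (2% hematocrit, 0.05% parasitemia final), exposed to compound two generations (96 h, 37 C, 5% CO2).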
Shiga inhibitor: Shiga toxin inhibition; 9.2% of 290,000 active; AID 2315; Vero cells, Shiga toxin protein synthesis inhibition reporter; inhibition, % at 38.7 µM; in the data active = inhibition mostly above about 28%, no sharp cut-off; inactive = mostly below about 43%; also: 0% is about no effect
HCV inhibitor: HCV inhibition. Huh7.5.1 HCVcc-Cre infection, luciferase reporter, 44 h. Potency, µM (titrated, usually from 41.8 µM), inactives show top-dose activity change, negative = inhibition, most hits filed as inhibitors. 3.4% of 340,000 active. AID 651820; also: potency is read from the fitted curve at half-maximal effect; % is scaled to controls: 0 for no effect and ±100 for the full control effect
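Infectious HCV cell culture screen: compound-treated cells (1,000/well, pre-plated 4 h) are infected with HCVcc-Cre at roughly 0.5 moi and grown 44 h. Infection is quantified by luciferase signal after 15 min substrate incubation at room temperature.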
* marks the source's active call; other numbers are inactive results; ? = inconclusive; · = no result shown; + = active, no number; ! = not confirmed by another sample; [ ] = dose if it differs, or a comment. In the library only some 21% were active in any assay of this set; here they are far more common. Unless noted, calls follow the shape of the dose curve; as a rule, active = well fitted inhibition curve with a large enough effect; inconclusive = small, poorly fitted or top-dose-only effect, or another doubt; inactive = no such curve, though single readings can be large or run the other way.

SMILES	HCMV inh	Pf growth 48h	CHX counter	Pf growth 96h	Shiga inhibitor	HCV inhibitor
CCN(CC)c1ccc(NC(=O)CCCCC(=O)Nc2ccc(N(CC)CC)cc2)cc1	-20	·	·	·	·	-19%
CC(C)NC(=O)N1CCCN(c2nc3ccc(Cl)cc3s2)CC1	?	-17%	32*	5%	37	4µM*
O=C(O)CCSc1ccc2ccccc2n1	15	35%	13	45%	30*!	8%
CCN(CC)c1cccc(OCC(=O)N2c3ccccc3CC2C)c1 (stereo unspecified)	-77*	9.3µM*	·	?	·	?
Cc1ccc(-c2nc(-c3ccccc3)no2)c(Cl)c1	-79*	·	12	-17%	5	6%
O=C(NC1CCN(C(=O)Nc2cccc(F)c2)CC1)c1ccco1	-18	-3%	-4	3%	-3	12%
CCOc1cc(-c2sc(Nc3ccccc3)n[n+]2-c2ccc(F)cc2)ccc1OC	-16	35%	0	?	-3	3%
COc1ccc(NS(=O)(=O)c2cccc(N/C(=N\S(=O)(=O)c3ccccc3)c3ccc(F)cc3)c2)cc1	?	?	-7	?	-11	?
CCSC(C)CC1C/C(=N/O)c2c(CC)noc2C1 (stereo unspecified)	-33	15µM*	3	7%	4	5%
Cc1cccc(C)c1NC(=S)N/N=C/c1ccc(OCCC(C)C)cc1	?	·	10	3.3µM*	-10	?
COc1ccc(C)cc1NC(=O)Cn1c(=O)nc(-c2ccccc2F)c2cc(Cl)ccc21	31	·	·	·	·	·
O=C(Nc1ccc(F)cc1F)Nc1ccc(F)cc1F	?	87%	30*	-1%	86*	-11%
Cc1ccc(NCc2n[nH]c(=S)n2-c2ccccc2)c(C)c1	?	-11%	-4	16%	-1	6%
Cc1cccc(C)c1NC(=O)CN1CCc2ccccc2C1	-39	·	·	·	·	-16%
C=CCNC(=O)/C(C#N)=C/c1ccc(SC)cc1	?	10%	52*	30%	81*	11%
Cc1c(Cl)cccc1Nc1nc(NCCO)c2ccccc2n1	7	?	16*	?	45*	10%
O=C(O)Cn1c(=O)cnc2ccccc21	-9	11%	-5	·	16	17%
CCc1nnc(SCC(=O)Nc2cc(Cl)c(OC)cc2OC)c2cc3oc(C)cc3n12	9	·	·	·	·	·
CC(Cc1ccccc1)NC(=S)CN1CCCC1=S (stereo unspecified)	5	-10%	8	1%	-6	0%
CS(=O)(=O)Nc1ccc2c(c1)nc1n2CCOC1	54	-3%	0	-8%[5.75 µM]	-28	4%
COc1ccc2c(c1)c1c(c(=O)n(-c3ccccc3C)c(=O)n1CC(=O)Nc1c(C)cccc1C)n2C	-16	·	·	·	·	·
COc1cccc(CN2c3ccc(Br)cc3C(=O)CS2(=O)=O)c1	-17	9.3µM*	·	?	·	?
CC(C)(C)c1nnc(N/N=C/c2cc(Br)ccc2O)n(N)c1=O	-101*	3.3µM*	-5	8.3µM*	-9	?
CCOc1ccccc1NC(=O)c1cccc(NC(=O)c2ccco2)c1	?	?	8	·	6	3.2µM*
CCOC(=O)c1ccc(NC(=O)Nc2ccc(OC)c(OC)c2)cc1	?	?	-1	13%	-4	25µM*
SMILES	HCMV inh	Pf growth 48h	CHX counter	Pf growth 96h	Shiga inhibitor	HCV inhibitor
CCc1ccc2oc(-c3cccc(NC(=O)c4ccc(-c5cccc([N+](=O)[O-])c5)o4)c3)nc2c1	66	·	·	·	·	·
Cc1nc2ccc(NC(=O)C3COc4ccccc4O3)cc2s1 (stereo unspecified)	0	183%	41*	117%	85*	-6%
CN(C)S(=O)(=O)c1cccc(NC(=S)Nc2cccc3cnccc23)c1	-72*	6.6µM*	8	3.7µM*	17	-26%
Cc1ccc(CNc2ccc(N3CCOCC3)c(Cl)c2)cc1	30	27%	22*	10µM*	30*	-2%
S=C(NCc1ccccc1)Nc1ccc2ccccc2c1	25	20%	76*	?	102*	-11%
C[n+]1nc(Nc2cccc3ccccc23)sc1-c1ccc(C(=O)O)cc1	·	4%	18*	9%	35*	·
COc1cc(Cl)cc2c1Sc1ccccc1/C2=C/CCN(C)C	·	12µM*	-2	?	1	4.5µM*
OCC(O)C1OC(c2ccco2)OC(CO)C1O (stereo unspecified)	?	·	·	·	·	-12%
COc1cc(C(=S)N2CCOCC2)ccc1OC(=O)/C=C/c1ccco1	8	9%	20*	?	23	-1%
NC(=O)C1CCN(C(=O)c2ccc3c(c2)N(Cc2cccc(Cl)c2)C(=O)c2ccccc2S3=O)CC1 (stereo unspecified)	-29	·	·	·	·	·
Cc1nn(C)c2c1c(-c1ccccc1)cc(=O)n2C(C)C(=O)NCc1ccc(F)cc1 (stereo unspecified)	-4	·	·	·	·	·
Cc1ccc(C(NC(=O)N2CCOCC2)C(Cl)Cl)cc1F (stereo unspecified)	-14	12%	1	17%	39	14%
O=C(Nc1ccc(Cl)cc1)Nn1cnc2ccccc2c1=O	-13	16%	24*	27%	48*	7%
COC(=O)CN1C(=O)CSc2ccc(S(=O)(=O)Nc3cccc(C)c3)cc21	-11	·	·	·	·	·
CCCC[C@H]1COCCS(=O)(=O)N1Cc1cccc([N+](=O)[O-])c1	-100*	1%	-2	-19%	-17	-5%
CN(c1ccccc1)S(=O)(=O)c1ccc(NC(=O)c2ccccc2)cc1	-39	-15%	15	2%	+	?
CC1CCc2sc(C(=O)Nc3ccc(C(N)=O)cc3)cc2C1 (stereo unspecified)	-23	0%	32*	3%	23	?
O=C(O)CCC(=O)OCCCc1cc2ccccc2c(=O)o1	?	·	·	·	·	12%
